SW480 rerep: DNA re-replication induction in SW480 cells; SW480 DNA re-replication, Hoechst DNA content imaging, 48 h; Potency, µM (doses to about 46.1 µM), without a hit: at the top dose re-replication activation, actives largely listed as activators; hit rate 1.8% among 340,000; also: potency is read from the fitted curve at half-maximal effect; % of control where 0% means no effect; nearly all actives have a fitted effect of over 55% in size
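Cells (250 per well) received 23 nL compound or DMSO by pin tool and were kept 48 hr at 37 C, 5% CO2. Nuclei were then stained with Hoechst for 40 min and scanned for DNA content.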
KB-3-1 tox: KB-3-1 parental cell cytotoxicity; hit rate 1.4% among 400,000; AID 1347075; Potency, µM (titrated, usually from 46.1 µM), hits mostly cytotoxic; KB-3-1 viability, CellTiter-Glo ATP luminescence, 72 h; also: potency is read from the fitted curve at half-maximal effect; % is scaled to controls: 0 for no effect and ±100 for the full control effect; nearly all actives have a fitted effect of over 60% in size
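72 h, 37 °C compound treatment of KB-3-1 parental cells; CellTiter-Glo added, 10 min, luminescence read. Data corrected against DMSO-only plates and normalized before curve fitting.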
MCF10A rereplic: inducers of DNA re-replication in MCF 10A breast cells. hit rate 2.9% among 350,000. Potency, µM (titrated, usually from 46.1 µM), inactives show top-dose activity, positive = re-replication, hits mostly activators. AID 624296. MCF 10A DNA re-replication, Hoechst nuclear intensity, 48 h; also: potency is read from the fitted curve at half-maximal effect; % of control where 0% means no effect; nearly all actives have a fitted effect of over 50% in size
hERG WT inh: blocks the wildtype human KCNH2 potassium channel. hit rate 0.37% among 340,000. AID 720551. Q12809. activity change, % at 1.84 µM. U2OS, BacMam KCNH2, thallium flux FluxOr; stronger effect = lower value;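 active = maximum activity change below -70%; inconclusive = maximum activity change between -70% and -50%; inactive = maximum activity change above -50%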; also: % is scaled to controls: 0 for no effect and ±100 for the full control effect
Target sequence (Q12809 whole entry, looked up): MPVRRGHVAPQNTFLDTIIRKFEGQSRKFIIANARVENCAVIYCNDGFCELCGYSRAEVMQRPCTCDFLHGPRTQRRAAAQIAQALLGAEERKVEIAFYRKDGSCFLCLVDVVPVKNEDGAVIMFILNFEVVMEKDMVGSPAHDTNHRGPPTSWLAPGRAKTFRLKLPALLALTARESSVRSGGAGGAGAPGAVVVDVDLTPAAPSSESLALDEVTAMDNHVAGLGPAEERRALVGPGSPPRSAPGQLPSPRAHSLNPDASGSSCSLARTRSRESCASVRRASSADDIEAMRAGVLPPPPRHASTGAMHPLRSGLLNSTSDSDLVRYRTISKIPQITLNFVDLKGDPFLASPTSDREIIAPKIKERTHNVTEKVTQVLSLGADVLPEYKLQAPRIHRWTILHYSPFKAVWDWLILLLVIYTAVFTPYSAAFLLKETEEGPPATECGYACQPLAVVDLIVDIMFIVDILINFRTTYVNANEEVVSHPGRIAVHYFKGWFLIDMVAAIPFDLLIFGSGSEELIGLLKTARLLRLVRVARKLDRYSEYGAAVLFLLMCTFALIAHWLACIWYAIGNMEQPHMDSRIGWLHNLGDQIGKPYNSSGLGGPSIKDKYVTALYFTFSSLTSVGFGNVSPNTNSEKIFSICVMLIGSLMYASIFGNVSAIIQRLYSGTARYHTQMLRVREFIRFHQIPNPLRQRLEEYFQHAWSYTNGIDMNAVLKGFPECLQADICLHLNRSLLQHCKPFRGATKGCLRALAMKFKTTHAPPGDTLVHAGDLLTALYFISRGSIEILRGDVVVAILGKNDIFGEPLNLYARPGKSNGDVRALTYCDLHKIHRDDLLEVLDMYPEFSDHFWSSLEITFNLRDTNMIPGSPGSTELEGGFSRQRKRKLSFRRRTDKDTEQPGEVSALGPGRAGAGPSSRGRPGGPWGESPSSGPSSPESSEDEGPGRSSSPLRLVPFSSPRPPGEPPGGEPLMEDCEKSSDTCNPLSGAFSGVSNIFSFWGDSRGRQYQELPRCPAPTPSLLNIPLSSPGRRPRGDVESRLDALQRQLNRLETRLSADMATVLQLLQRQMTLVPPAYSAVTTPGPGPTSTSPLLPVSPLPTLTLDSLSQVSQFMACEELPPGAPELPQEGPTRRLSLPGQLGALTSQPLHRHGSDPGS
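U2OS cells transduced with wild-type KCNH2 virus are loaded with FluxOr dye for 45 min, and thallium flux is measured in kinetic reads before and after stimulation buffer. Rate constants are normalized to DMSO controls.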
KB-V1 cytotox: kills drug-selected multidrug resistant KB-V1 cells | AID 1347076 | KB-V1 MDR cells viability, CellTiter-Glo, 72 h | Potency, µM (titrated, usually from 46.1 µM), hits mostly cytotoxic | hit rate 3.4% among 400,000; also: potency is read from the fitted curve at half-maximal effect; % is scaled to controls: 0 for no effect and ±100 for the full control effect; nearly all actives have a fitted effect of over 60% in size
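Following 72 h at 37 degrees C with compound, KB-V1 cell viability was read by CellTiter-Glo luminescence, medium being phenol-red-free DMEM plus 10% FBS; concentration-response parameters came from normalized, curve-fitted qHTS data.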
KCNH2 3.1 block: inhibitors of human KCNH2 3.1 potassium channel isoform; U2OS KCNH2 3.1, thallium flux FluxOr; stronger effect = lower value; activity change, % (tested at about 1.8 µM); hit rate 0.95% among 340,000;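 active = maximum activity change below -70%; inconclusive = maximum activity change from -70% to -50%; inactive = maximum activity change above -50%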;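 also: thallium influx rate constant from kinetic fluorescence after stimulation buffer; % is scaled to controls: 0 for no effect and ±100 for the full control effect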
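Normalized rate constant (relative to positive and negative DMSO controls) derived from a 2 min kinetic fluorescence read after stimulation; U2OS cells expressing the 3.1 isoform via virus at 1.77 x 10^8 /mL.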
* = called active by the depositor. An excerpt weighted towards active compounds, which were near 7.6% of everything screened. Unless noted, calls follow the shape of the dose curve; as a rule, active = well fitted curve in the direction sought with a large enough effect; inconclusive = small, poorly fitted or top-dose-only effect, or another doubt; inactive = no such curve, though single readings can be large; an effect the other way counts as inactive or inconclusive.

Results for COc1cc(C(=O)NCCC2=CCCCC2)ccc1OC1CCN(C(C)=O)CC1 ?
SW480 rerep: 0.4%; KB-3-1 tox: inconclusive; MCF10A rereplic: 20.9%; hERG WT inh: 4.1; KB-V1 cytotox: inconclusive; KCNH2 3.1 block: 9.7

What do the screens show for `Clc1ccc(-c2cn3nc4c(nc3n2)CCCC4)cc1`?
SW480 rerep: inconclusive; KB-3-1 tox: inactive; MCF10A rereplic: inconclusive; hERG WT inh: -5.5; KB-V1 cytotox: inactive; KCNH2 3.1 block: -0.1

What do the screens show for `CCCc1nc2ccccc2n1Cc1ccccc1OC`?
SW480 rerep: -1.5%; KB-3-1 tox: inconclusive; MCF10A rereplic: 4.3%; hERG WT inh: 11.1; KB-V1 cytotox: 14.6µM*; KCNH2 3.1 block: -12.9

How did O=C(COC(=O)c1cccs1)NCc1ccco1 do in these assays?
SW480 rerep: -6.5%; KB-3-1 tox: inactive; MCF10A rereplic: -13.5%; hERG WT inh: -15.3; KB-V1 cytotox: inactive; KCNH2 3.1 block: 2.5

Results for Cc1cc(=O)n(Cc2ccc(Br)cc2F)c2c1c(C)nn2-c1ccccc1 ?
KB-3-1 tox: inactive; KB-V1 cytotox: inactive

What do the screens show for `CCOC(=O)c1cnc(-n2nc(C)cc2C)nc1Nc1ccc(O)cc1`?
SW480 rerep: -8.3%; KB-3-1 tox: inconclusive; MCF10A rereplic: -2.7%; hERG WT inh: -5.2; KB-V1 cytotox: inconclusive; KCNH2 3.1 block: 5.0

What do the screens show for `O=C(COc1ccccc1)NC(=S)Nc1ccc2c3c(cccc13)CC2`?
SW480 rerep: -1.7%; KB-3-1 tox: inactive; MCF10A rereplic: inconclusive; hERG WT inh: -20.2; KB-V1 cytotox: inactive; KCNH2 3.1 block: 1.7

Results for NC(=O)c1ccsc1NC(=O)COC(=O)/C=C/c1ccccc1 ?
SW480 rerep: -10.7%; KB-3-1 tox: inactive; MCF10A rereplic: -2.7%; hERG WT inh: 1.4; KB-V1 cytotox: inactive; KCNH2 3.1 block: -12.5

What do the screens show for `COc1ccc2c(n1)Sc1nc3ccccc3nc1N2`?
SW480 rerep: inconclusive; KB-3-1 tox: inactive; MCF10A rereplic: 20.6µM*; hERG WT inh: -13.0; KB-V1 cytotox: inactive; KCNH2 3.1 block: -7.2

How did COc1cc(C(C)=O)ccc1OCC(=O)N(CCC1=CCCCC1)c1c(N)n(Cc2ccccc2)c(=O)[nH]c1=O do in these assays?
SW480 rerep: 125.6%; KB-3-1 tox: inactive; MCF10A rereplic: 12.4%; hERG WT inh: -1.8; KB-V1 cytotox: inactive; KCNH2 3.1 block: -25.9

Results for Cc1ccc2sc3ccc(NC(=O)c4ccccc4Cl)cc3c(=O)c2c1 ?
SW480 rerep: 13µM*; KB-3-1 tox: inconclusive; MCF10A rereplic: inconclusive; hERG WT inh: -18.1; KB-V1 cytotox: inconclusive; KCNH2 3.1 block: -11.3

How did COc1cc2ccccc2nn1 do in these assays?
SW480 rerep: -114.0%; KB-3-1 tox: inactive; MCF10A rereplic: -15.3%; hERG WT inh: -13.3; KB-V1 cytotox: inactive; KCNH2 3.1 block: 8.6

How did COc1cc(OC)c(NS(=O)(=O)c2ccc3c(c2)NC(=O)CCS3)cc1Cl do in these assays?
KB-3-1 tox: 18.4µM*; KB-V1 cytotox: inconclusive

How did OC1C(Br)=Cc2ccccc21 (stereo unspecified) do in these assays?
KB-3-1 tox: inactive; KB-V1 cytotox: inactive

Results for Cc1cc(C(=O)N2CCC(C(N)=O)CC2)c(C)o1 ?
SW480 rerep: 16.4µM*; KB-3-1 tox: inactive; MCF10A rereplic: 9.6%; hERG WT inh: -0.2; KB-V1 cytotox: inactive; KCNH2 3.1 block: 14.2

How did Cc1cc(C(=O)NCCc2ccc(Cl)cc2)no1 do in these assays?
SW480 rerep: -25.4%; KB-3-1 tox: inactive; MCF10A rereplic: 6.51µM*; hERG WT inh: -1.6; KB-V1 cytotox: inactive; KCNH2 3.1 block: 17.6

Results for Cc1ccc(O)c(C(=O)CC(=O)c2ccccc2Cl)c1 ?
SW480 rerep: 4.9%; KB-3-1 tox: inconclusive; MCF10A rereplic: inconclusive; hERG WT inh: -18.6; KB-V1 cytotox: 7.31µM*; KCNH2 3.1 block: -13.2

Results for COc1ccc(CCNC(=O)CN(c2ccccc2)S(=O)(=O)N(C)C)cc1 ?
KB-3-1 tox: inactive; KB-V1 cytotox: inconclusive

What do the screens show for `O=C(COC(=O)/C=C/c1ccco1)Nc1ccccc1`?
SW480 rerep: -13.0%; KB-3-1 tox: inactive; MCF10A rereplic: -1.4%; hERG WT inh: -0.8; KB-V1 cytotox: inactive; KCNH2 3.1 block: -16.4

How did COc1ccc(C(C)=O)cc1COC(=O)Cc1n[nH]c(=O)c2ccccc12 do in these assays?
SW480 rerep: -2.8%; KB-3-1 tox: inactive; MCF10A rereplic: 6.2%; hERG WT inh: 2.1; KB-V1 cytotox: 13µM*; KCNH2 3.1 block: -6.7

Results for O=C(Nc1nc(-c2ccc3ccccc3c2)cs1)C1CCN(S(=O)(=O)c2cccs2)CC1 ?
SW480 rerep: -137.3%; KB-3-1 tox: 4.61µM*; MCF10A rereplic: -43.4%; hERG WT inh: 0.4; KB-V1 cytotox: 2.59µM*; KCNH2 3.1 block: -41.0

Results for CCn1c(Cc2cccs2)nnc1SCC(=O)Nc1ccc(OC)c(OC)c1 ?
SW480 rerep: -5.4%; KB-3-1 tox: inactive; MCF10A rereplic: 0.7%; hERG WT inh: -3.0; KB-V1 cytotox: inactive; KCNH2 3.1 block: -24.9

Results for CC(C)(C)c1ccccc1NC(=O)CN1C(=O)NC2(CCCCCC2)C1=O ?
SW480 rerep: 1.0%; MCF10A rereplic: -15.8%; hERG WT inh: -169.9*; KCNH2 3.1 block: 1.9

What do the screens show for `CSc1nn(Cc2cccc(Cl)c2)c(N(C(C)=O)C(C)=O)c1S(=O)(=O)c1ccccc1`?
KB-3-1 tox: inactive; KB-V1 cytotox: inactive

How did OCC1(CCCc2ccccc2)CCN(Cc2cnc(N3CCOCC3)s2)CC1 do in these assays?
SW480 rerep: -3.0%; KB-3-1 tox: 20.6µM*; MCF10A rereplic: inconclusive; hERG WT inh: 8.4; KB-V1 cytotox: inconclusive; KCNH2 3.1 block: -0.8

How did COc1ccc(C(O)P(=O)(OCC(C)C)OCC(C)C)c(OC)c1 (stereo unspecified) do in these assays?
SW480 rerep: -3.4%; KB-3-1 tox: inactive; MCF10A rereplic: -2.1%; hERG WT inh: 0.8; KB-V1 cytotox: 16.4µM*; KCNH2 3.1 block: -4.4

Source: PubChem BioAssay
